Records with an inconclusive call do not appear. A call without a number means that no potency is given here. Values without a mark were called inactive. The source made the active and inactive calls. Calls come from the whole dose curve; as a rule, active = well fitted activation curve with a large enough effect in the repeat runs; inconclusive = weak or mixed curves; inactive = flat fitted curve, though single readings scatter.
assay: A CellTox Green Cytotoxicity Assay to monitor cytotoxicity in HEK293 cells - 8 hour (AID 1224884); conditions: CellTox Green fluorescence; series mostly up to 76.8 µM; note: nearly all actives have a fitted effect of over 35% in size
Description: National Center for Advancing Translational Sciences [NCATS]
NIH Chemical Genomics Center [NCGC]
U.S. Environmental Protection Agency [EPA]
National Institutes of Environmental Health Sciences [NIEHS]
National Toxicology Program [NTP]
Cell-based models are critical for drug discovery. Determining the natural cytotoxic effects resulting from test compounds is an essential research activity. A CellTox Green Cytotoxicity Assay to monitor cytotoxicity in real time of continues cell culture during 40 hours of the compound treatment was used to screen Tox21 10K library compounds in Hek293 cells. CellTox Green Cytotoxicity Assay is a nonlytic, homogeneous, biofluorescent method to measure cytotoxicity in cell culture after experimental manipulation. The assay system uses a proprietary asymmetric cyanine dye that is excluded from viable cells but preferentially stains the dead cell's DNA. […] Viable cells produce no appreciable increases in fluorescence. Therefore, the fluorescence signal produced by the binding interaction with dead cell DNA is proportional to cytotoxicity.
The mixture of Hek293 cell suspension and reagents were dispensed at 600cells/6 ul/well in 1536-well tissue culture treated black solid bottom plates using a Multidrop dispenser. After the assay plates were incubated at a 37 C/5% CO2 incubator for 5 hours, 23 nL of compounds dissolved in DMSO, positive and negative controls was transferred to the assay plate by a pintool work station. The plates were incubated at 37 C for 40 hours. The fluorescence intensity were measured at 0h, 8h, 16h, 24h, 32h and 40h time points using ViewLux plate reader during compound treatment.

SMILES | Potency | cytotoxicity increase
OCCC1CCCCN1 (stereo not given) | inactive | 
CC(C)(C)c1cc(CCC(=O)OCC(COC(=O)CCc2cc(C(C)(C)C)c(O)c(C(C)(C)C)c2)(COC(=O)CCc2cc(C(C)(C)C)c(O)c(C(C)(C)C)c2)COC(=O)CCc2cc(C(C)(C)C)c(O)c(C(C)(C)C)c2)cc(C(C)(C)C)c1O | inactive | 
CCCC(=O)OCC | inactive | 
C=CCCCCCC | inactive | 
CCC(=O)OC(C)(C)C1CC=C(C)CC1 (stereo not given) | inactive | 
Cc1cc(O)ccc1N | inactive | 
Cc1ccc(C(N)=O)cc1N | inactive | 
CC(CN)CCCN (stereo not given) | inactive | 
O=C(O)C(c1ccc(Cl)cc1)c1ccc(Cl)cc1 | inactive | 
CN1CCN(C2=Nc3cc(Cl)ccc3Nc3ccccc32)CC1 | inactive | 
c1ccc(OCc2ccc(CCCN3CCOCC3)cc2)cc1 | inactive | 
Cc1ccccn1 | inactive | 
O=C(c1ccccc1)c1ccc2n1CCC2C(=O)O (stereo not given) | inactive | 
CC[C@H](C)[C@H](N)C(=O)O | inactive | 
C[Si](C)O[Si](C)(C)O[Si](C)(C)O[Si](C)C | inactive | 
COC(Cc1ccccc1)OC | inactive | 
N#Cc1cc2ccccc2c2ccccc12 | inactive | 
CCCCCCOC(=O)CCC | inactive | 
CC(C)CC=O | inactive | 
CC(C)(C)c1ccc(OCC2CO2)cc1 (stereo not given) | inactive | 

SMILES | Potency | cytotoxicity increase
COc1ccccc1OC(=O)Oc1ccccc1OC | inactive | 
Cc1cc(NC(=O)C(=O)O)cc(C)c1Oc1ccc(O)c2c1CCC2 | inactive | 
COc1cc(C(C)(C)C)c(O)c(C(C)(C)C)c1 | inactive | 
O=C(O)C1CCC(C(=O)O)CC1 (stereo not given) | inactive | 
OCC1CC2CC1C1CCC(CO)C21 (stereo not given) | inactive | 
CCCCCC/C=C/C=O | inactive | 
COC(=O)CSc1cc(N=c2sc(=O)n3n2CCCC3)c(F)cc1Cl | inactive | 
CCCCCCCCCCCCCCCC(=O)OC/C=C(C)/C=C/C=C(C)/C=C/C1=C(C)CCCC1(C)C | inactive | 
NC(N)=N/N=C/c1c(Cl)cccc1Cl | inactive | 
CC(=O)Nc1ccc(/C=N/NC(N)=S)cc1 | inactive | 
S=C(S)NCCNC(=S)S | inactive | 
CC(C)(C)c1cc(O)c(C(C)(C)C)cc1O | inactive | 
CCCCCCCCCCCCCCCCCBr |  | -3.41% [at 15.8 µM]
NCCCOCCOCCOCCCN | inactive | 
CC(O)C1CCCCC1 (stereo not given) | inactive | 
N[C@H]1C(O)O[C@H](CO)[C@H](O)[C@@H]1O (stereo not given in full) | inactive | 
OC(CCN1CCCCC1)(c1ccccc1)C1CCCCC1 (stereo not given) | inactive | 
C1CCC2OC2C1 (stereo not given) | inactive | 
O=C1CCCCCO1 | inactive | 
Cc1ccc2c(ccc3ccccc32)c1 | inactive | 

Source: PubChem BioAssay (Tox21)
